Results filed as inconclusive are left out. Active and inactive are the calls of the source. Calls come from the whole dose curve; as a rule, active = well fitted curve in the direction sought with a large enough effect; inconclusive = small, poorly fitted or top-dose-only effect, or another doubt; inactive = no such curve, though single readings can be large; an effect the other way counts as inactive or inconclusive. Where a SMILES comes first, the peptide text is derived from it.
Experiments:
[1] = qHTS to identify inhibitors of the type 1 interferon - major histocompatibility complex class I in skeletal muscle: primary screen against the NCATS Pharmaceutical Collection (AID 1347407);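 note: luminescence of HiBiT knocked into endogenous HLA-B as interferon-induced MHC class I level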
Procedure, shortened: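 Immortalized human myoblasts (C25cl48) with HiBiT knocked into endogenous HLA-B*08:01 were stimulated with 4.0 ng/ml IFN-beta and treated with compounds ([…] top 46 uM) for 24 hrs at 37 C. HiBiT lytic luminescence read.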

[2] = target: Protein phosphatase 1D (Homo sapiens) (UniProt O15297); experiment: RapidFire Mass Spectrometry qHTS Assay for Modulators of WT P53-Induced Phosphatase 1 (WIP1) (AID 1347424);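 note: amount of dephosphorylated VEPPL-S-QETFS peptide product formed by WIP1; series mostly up to about 63 µM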
Procedure, shortened: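 10 nM WIP1 + cpd, 1 h RT; + 2 uM VEPPL-pS-QETFS, 5 min RT; stop 0.5% formic acid; labelled product standard 1 uM; RapidFire MS. Buffer 50 mM Tris pH 7.5, 30 mM MgCl2, 1 mM TCEP.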

[3] = target: Protein phosphatase 1D (Homo sapiens) (UniProt O15297); experiment: Rhodamine-PBP qHTS Assay for Modulators of WT P53-Induced Phosphatase 1 (WIP1) (AID 1347425)
Procedure, shortened: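 5 nM WIP1 + 10 uM Rh-PBP, 50 mM Tris pH 7.5, 30 mM MgCl2, 1 mM TCEP, 0.1 mM EGTA, BSA; cpds pinned, 1 hr RT; + 10 uM phosphopeptide; fluorescence 1-min reads x 11 min; delta = f1 - f0.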

[4] = Primary qHTS for inhibitors of La Crosse Virus (LACV) - induced cell death in SH-SY5Y cells (AID 1508616);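 note: top concentration of the series differs between compounds; higher means more rescue of cells from virus-induced death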
Procedure, shortened: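 Protection against LACV-induced cell death is scored in SH-SY5Y cells exposed to compounds and virus (0.01 MOI) for 6 days. Data normalized to virus-infected DMSO wells and virus-free DMSO wells.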

Measured: Potency

Chain of Protein phosphatase 1D (Homo sapiens) (O15297 whole entry, looked up): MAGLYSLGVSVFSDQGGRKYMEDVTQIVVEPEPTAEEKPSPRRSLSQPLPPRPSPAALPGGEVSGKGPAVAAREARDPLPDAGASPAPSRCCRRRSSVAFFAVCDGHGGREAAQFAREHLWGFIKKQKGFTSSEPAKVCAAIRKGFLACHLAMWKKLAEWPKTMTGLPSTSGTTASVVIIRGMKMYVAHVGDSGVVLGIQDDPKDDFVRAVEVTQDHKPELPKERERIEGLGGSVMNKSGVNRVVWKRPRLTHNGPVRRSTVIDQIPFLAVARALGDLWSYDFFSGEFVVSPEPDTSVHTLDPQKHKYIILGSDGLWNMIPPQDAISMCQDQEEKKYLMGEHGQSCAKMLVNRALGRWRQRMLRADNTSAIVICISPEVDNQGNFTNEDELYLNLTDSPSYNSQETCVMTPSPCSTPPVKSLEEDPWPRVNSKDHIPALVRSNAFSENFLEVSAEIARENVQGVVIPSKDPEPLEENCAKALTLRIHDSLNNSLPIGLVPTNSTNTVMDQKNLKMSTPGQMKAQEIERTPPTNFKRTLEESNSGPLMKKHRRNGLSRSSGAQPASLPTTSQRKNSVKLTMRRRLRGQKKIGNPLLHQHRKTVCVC

CCC(C(=O)NC(=O)NC(C)=O)c1ccccc1 (stereo not given)
inactive: all assays above

COC(=O)c1ccc(NC(C)=O)cc1OC
inactive: all assays above

CC(CC1c2ccccc2CCc2ccccc21)CN(C)C (stereo not given)
inactive: all assays above

CCn1ccc(NS(=O)(=O)c2ccc(N)cc2)nc1=O
inactive: all assays above

C/C(=N\O)[C@@H](C)NCC(C)(C)CN[C@H](C)/C(C)=N/O
inactive: all assays above

COc1ccccc1OCC1CNC(=O)O1 (stereo not given)
inactive: all assays above

CN=C(N)NC(=O)Nc1c(C)cccc1C
inactive: all assays above

CCOC(=O)N1CCC(n2c(=O)[nH]c3cc(Cl)ccc32)CC1
inactive: all assays above

CO[C@@H]1[C@@H](O[C@@H]2O[C@H](C)[C@@H](O[C@H]3C[C@@](C)(O)[C@@H](O)[C@H](C)O3)[C@H](N(C)C)[C@H]2O)[C@@H](CC=O)C[C@@H](C)[C@@H](O[C@@H]2CC[C@H](N(C)C)[C@@H](C)O2)/C=C/C=C/C[C@@H](C)OC(=O)C[C@H]1OC(C)=O
inactive: all assays above

CC[N+](CC)(CC)CCOC(=O)C(C1CCCC1)C1CCCC1
inactive: all assays above

CCN(CC)CC(=O)Nc1c(C)cccc1C(=O)OC
inactive: all assays above

O=C1Cc2cc(Cl)ccc2N1
inactive: all assays above

Cc1ccccc1N1CCN(CCc2nnc3n2CCCC3)CC1
inactive: all assays above

Cc1nc([N+](=O)[O-])cn1-c1ccc([N+](=O)[O-])cc1
inactive: all assays above

O=C(O)Cc1ccc(OCCNC[C@H](O)c2ccccc2)cc1
inactive: all assays above

COc1ccccc1N1CCN(CC(O)COc2cc(OC)c(OC)c(OC)c2)CC1 (stereo not given)
inactive: all assays above

CCNC(=O)NCCCOc1cccc(CN2CCCCC2)c1
inactive: all assays above

COc1ccc(/C(C)=C/C(=O)O)c(OC)c1
inactive: all assays above

CC(=O)N[C@@H](CO)C(=O)N[C@@H](CC(=O)O)C(=O)N[C@@H](CCCCN)C(=O)N1CCC[C@H]1C(=O)O (Ac-SDKP-OH)
inactive: all assays above

CCOC(=O)[C@H](CCc1ccccc1)N[C@@H](C)C(=O)N(CC(=O)O)C1Cc2ccccc2C1
inactive: all assays above

CCCCCC[C@@H](CCC)C(=O)O
inactive: all assays above

CN1N=C(C(N)=O)CCC1=O
inactive: all assays above

CC(=O)OCC(=O)[C@@]1(O)CCC2C3CCC4=CC(=O)CC[C@]4(C)C3[C@@H](O)C[C@@]21C (stereo not given in full)
inactive: all assays above

CN1CCC(=C2c3ccccc3CCc3cccnc32)CC1
inactive: all assays above

O=C(O)Cn1cnnn1
inactive: all assays above

OC1(c2ccc(Cl)cc2)CCNCC1
inactive: all assays above

Cn1c(=O)c2c(ncn2CC(=O)O)n(C)c1=O
inactive: all assays above

COc1cc2c(cc1OC)C(=O)CC2
inactive: all assays above

O=C(CCCl)NCCc1ccccc1
inactive: all assays above

CCCCOC(=O)CCCCCCCCC(=O)OCCCC
inactive: all assays above

O=C(O)c1ccc(OCCN2CCCCC2)cc1
inactive: all assays above

C[N+](C)(CCOc1ccccc1)Cc1cccs1
inactive: all assays above

COC(=O)c1cc(Cl)ccc1OC
inactive: all assays above

CCOC(=O)O[C@]1(C(=O)OCCl)CC[C@H]2[C@@H]3CCC4=CC(=O)C=C[C@]4(C)[C@H]3[C@@H](O)C[C@@]21C
inactive: all assays above

Cc1cc(O)c(C)c(C)c1O
inactive: all assays above
